Structures are written as SMILES. The whole screen tested about 39,000 compounds, of which about 1,500 (3.8%) were called active. Shown is part of a subset that was picked to be rich in actives.

This assay deals with HSkMC (human skeletal muscle cells). The assay can be described thus: cytotoxicity call (relative viability < 0.9). The following applies: 10 µM.
`COCC(=O)N1CC[C@]2(CC1)CN(Cc1cccc(c1)OC)[C@H](CO)c1c2c2ccc(cc2n1C)OC`: the cytotoxicity call was “inactive”.

With `C[C@@H]1CN([C@@H](C)CO)C(=O)c2cc(NC(=O)Cc3cn(C)c4ccccc34)ccc2O[C@@H]1CN(C)C(=O)Nc1ccc(C(F)(F)F)cc1`, the cytotoxicity call was “active”.

For `Cc1noc(C)c1NC(=O)Nc1ccc2c(c1)C(=O)N([C@H](C)CO)C[C@H](C)[C@H](CN(C)Cc1ccc(C(F)(F)F)cc1)OCCCC[C@H](C)O2`, the cytotoxicity call was “inactive”.

As for `C[C@H](CO)N1C[C@H](C)[C@@H](CN(C)C(=O)Nc2ccccc2)Oc2ccc(NC(=O)Nc3ccc(C(F)(F)F)cc3)cc2C1=O`, the cytotoxicity call was “inactive”.

Turning to `COc1ccc(C[C@H](N)C(=O)N[C@H]2[C@@H](O)[C@H](n3cnc4c(N(C)C)ncnc43)O[C@@H]2CO)cc1`, the cytotoxicity call is “active”.

Consider `C[C@@H]1CN([C@H](C)CO)C(=O)Cc2cc(NC(=O)Nc3ccc(C(F)(F)F)cc3)ccc2O[C@@H]1CN(C)Cc1ccc(C(=O)O)cc1`, for which the cytotoxicity call is “inactive”.

As for `C[C@@H]1CN([C@H](C)CO)C(=O)c2cc(NC(=O)C3CCCCC3)ccc2O[C@@H]1CN(C)Cc1ccc(-c2ccccc2)cc1`, the cytotoxicity call was “inactive”.

For `CNc1ccc(-c2nc(N3CCOCC3)c3sc(CN(C)c4ncc(C(=O)NO)cn4)cc3n2)cn1`, the cytotoxicity call is “active”.

Turning to `C=CCC[C@@H](Cc1ccc(F)cc1)C(=O)OC[C@H]1CCCN1C(=O)[C@H](CC=C)CC(=O)N(CCO)Cc1ccccc1`, the cytotoxicity call was “inactive”.

For `C[C@@H]1CN([C@@H](C)CO)C(=O)Cc2cc(NC(=O)Cn3cnnn3)ccc2O[C@@H]1CN(C)CC1CC1`, the cytotoxicity call is “inactive”.

Regarding `CSCC[C@H](NC(=O)[C@H](Cc1ccc(OS(=O)(=O)O)cc1)NC(=O)[C@@H](N)CC(=O)O)C(=O)NCC(=O)N[C@@H](Cc1c[nH]c2ccccc12)C(=O)N[C@@H](CCSC)C(=O)N[C@@H](CC(=O)O)C(=O)N[C@@H](Cc1ccccc1)C(N)=O`, the cytotoxicity call is “active”.

Consider `O=C(N[C@H]1C=C[C@H](CC(=O)N2CCOCC2)O[C@H]1CO)c1ccccn1`, for which the cytotoxicity call was “inactive”.

In the case of `C[C@@H]1CN([C@@H](C)CO)C(=O)c2cc(NS(C)(=O)=O)ccc2O[C@@H](C)CCCCO[C@@H]1CN(C)S(=O)(=O)c1cccs1`, the cytotoxicity call was “inactive”.

With `Cc1noc(C)c1NC(=O)Nc1ccc2c(c1)C(=O)N([C@@H](C)CO)C[C@H](C)[C@H](CN(C)Cc1ccc(Cl)c(Cl)c1)OCCCC[C@@H](C)O2`, the cytotoxicity call was “inactive”.

For `CCOC(=O)c1c(CNCCN(CC)CC)n(-c2ccccc2)c2cc(Br)c(OC)cc12`, the cytotoxicity call was “inactive”.

On to `COC(=O)C1=C(C#N)NC(C)=C(C(=O)OC(C)C)C1c1cccc([N+](=O)[O-])c1` (centres undefined), for which the cytotoxicity call is “inactive”.

As to `C[C@@H]1CN([C@@H](C)CO)C(=O)Cc2cc(NC(=O)Nc3ccc(C(F)(F)F)cc3)ccc2O[C@@H]1CN(C)C(=O)Nc1ccc(C(F)(F)F)cc1`, the cytotoxicity call was “active”.

As to `CCN(CC)[C@H]1CCS(=O)(=O)C1`, the cytotoxicity call was “inactive”.

`C[C@H](CO)N1C[C@H](C)[C@H](CN(C)C(=O)Nc2cccc3ccccc23)OCCCC[C@H](C)Oc2ccc(NS(=O)(=O)c3cn(C)cn3)cc2C1=O`: the cytotoxicity call is “inactive”.

For `C[C@@H]1CN([C@H](C)CO)C(=O)c2c(c3ccccc3n2C)-c2ccccc2CO[C@@H]1CN(C)Cc1ccc(F)cc1`, the cytotoxicity call was “inactive”.

For the compound `O=C(C[C@@H]1CC[C@H](NS(=O)(=O)c2ccc(F)cc2)[C@H](CO)O1)NCc1ccc(Cl)c(Cl)c1`, the cytotoxicity call was “inactive”.

Regarding `C[C@H]1CN([C@@H](C)CO)C(=O)c2cc(NC(=O)Nc3ccccc3)ccc2O[C@@H]1CN(C)Cc1ccc(C(F)(F)F)cc1`, the cytotoxicity call was “inactive”.

On to `C[C@H](CO)N1C[C@H](C)[C@@H](CN(C)C(=O)C2CCCCC2)Oc2cc(C#C[C@@H](C)O)ccc2S1(=O)=O`, for which the cytotoxicity call was “inactive”.

For the compound `C[C@@H]1CN([C@H](C)CO)C(=O)c2cc(NS(=O)(=O)c3ccc(F)cc3)ccc2O[C@H]1CN(C)Cc1ccncc1`, the cytotoxicity call was “inactive”.

Consider `C=CC[C@@H](CC(=O)N[C@H](CO)Cc1ccccc1)C(=O)NC[C@@H](OC(=O)[C@@H](CC=C)Cc1ccc(F)cc1)c1ccccc1`, for which the cytotoxicity call was “inactive”.

For `COc1ccc(S(=O)(=O)Nc2ccc3c(c2)C(=O)N([C@H](C)CO)C[C@@H](C)[C@@H](CN(C)Cc2ccc(-c4ccccc4)cc2)O3)cc1`, the cytotoxicity call was “active”.

As for `C[C@H]1CN([C@@H](C)CO)C(=O)Cc2cc(NC(=O)CCC(F)(F)F)ccc2O[C@H]1CN(C)Cc1ccc(-c2ccccc2)cc1`, the cytotoxicity call is “inactive”.

`C[C@H]1CN([C@@H](C)CO)C(=O)Cc2cc(NC(=O)Nc3ccc(C(F)(F)F)cc3)ccc2O[C@H]1CN(C)Cc1ccc(Cl)c(Cl)c1`: the cytotoxicity call is “active”.

As for `Cc1noc(C)c1NC(=O)Nc1cccc2c1O[C@H](CN(C)Cc1ccc(C(F)(F)F)cc1)[C@H](C)CN([C@@H](C)CO)C2=O`, the cytotoxicity call was “inactive”.

As to `C[C@H]1CCCCO[C@@H](CN(C)C)[C@@H](C)CN([C@@H](C)CO)C(=O)c2cc(NS(=O)(=O)c3cn(C)cn3)ccc2O1`, the cytotoxicity call is “inactive”.

In the case of `CC(C)NC(=O)N(C)C[C@H]1Oc2ccc(NC(=O)C3CCCCC3)cc2C(=O)N([C@H](C)CO)C[C@@H]1C`, the cytotoxicity call is “inactive”.

In the case of `NC(=O)NCC#Cc1ccc2c(c1)[C@]1(C(=O)N2)[C@H](C(=O)N2CCN(c3ncccn3)CC2)[C@H]2C(=O)O[C@H](c3ccccc3)[C@H](c3ccccc3)N2[C@@H]1c1ccc(OCCO)cc1`, the cytotoxicity call is “inactive”.

On to `C=CC[C@H](CC(=O)N(CCO)Cc1ccccc1)C(=O)N[C@@H](COC(=O)[C@@H](CC=C)CC(=O)OC(C)(C)C)Cc1c[nH]c2ccccc12`, for which the cytotoxicity call is “inactive”.

Take `COc1ccc2c3c([nH]c2c1)[C@H](CO)N(C[C@]13CN(Cc2cc(on2)-c2ccccc2)C1)C(=O)Nc1ccc(cc1)F`: the cytotoxicity call is “active”.

`COc1ccc(-c2cnc3c(c2)C(=O)N([C@@H](C)CO)C[C@@H](C)[C@@H](CN(C)C(=O)Cc2cccnc2)O3)cc1`: the cytotoxicity call was “inactive”.

In the case of `O=C(N[C@H]1CC=CC[C@H](CC(=O)N(CCO)Cc2ccccc2)C(=O)N[C@@H](Cc2ccccc2)COC1=O)OCC1c2ccccc2-c2ccccc21`, the cytotoxicity call is “active”.

In the case of `CCCCCCCCCCCCC[N+](C)(C)Cc1ccccc1`, the cytotoxicity call was “inactive”.

For the compound `C[C@@H]1CN([C@H](C)CO)C(=O)c2cc(N(C)C)ccc2O[C@@H](C)CCCCO[C@H]1CN(C)C(=O)Nc1ccc(C(F)(F)F)cc1`, the cytotoxicity call was “inactive”.

Consider `C[C@@H]1CN([C@@H](C)CO)S(=O)(=O)c2ccc(C#CCC3CCCC3)cc2O[C@@H]1CN(C)C(=O)c1cnccn1`, for which the cytotoxicity call was “inactive”.

Take `C/C=C/c1ccc2c(c1)O[C@@H](CN(C)S(=O)(=O)c1ccc(C)cc1)[C@@H](C)CN([C@@H](C)CO)S2(=O)=O`: the cytotoxicity call was “inactive”.

Regarding `COc1ccc(S(=O)(=O)N(C)C[C@H]2OCc3cn(nn3)CCCC(=O)N([C@@H](C)CO)C[C@H]2C)cc1`, the cytotoxicity call is “inactive”.

For `COc1c(-c2coc3cc4c(cc3c2=O)CC(O)C(C)(C)O4)ccc2c1C=CC(C)(C)O2` (centres undefined), the cytotoxicity call was “active”.

`CCOC(=O)c1ccc(N)cc1`: the cytotoxicity call was “inactive”.

Consider `Cc1cc(OCCCS(C)(=O)=O)cc(C)c1-c1cccc(COc2ccc3c(c2)OC[C@H]3CC(=O)O)c1`, for which the cytotoxicity call was “active”.

As for `C=CCNC(=O)[C@@H]1[C@H]2C(=O)O[C@H](c3ccccc3)[C@H](c3ccccc3)N2[C@H](c2ccc(OCCO)cc2)[C@@]12C(=O)Nc1ccc(C#CC3=CCCCC3)cc12`, the cytotoxicity call was “inactive”.

For the compound `CCN(CC)CCOc1ccc(Nc2ncc3cc(-c4c(Cl)cccc4Cl)c(=O)n(C)c3n2)cc1`, the cytotoxicity call was “active”.

In the case of `C[C@H](O)C#Cc1cnc2c(c1)C(=O)N([C@H](C)CO)C[C@@H](C)[C@@H](CN(C)C(=O)CN1CCOCC1)O2`, the cytotoxicity call was “inactive”.

In the case of `C#CC1(O)CCC2C3CCC4=CC(=O)CCC4C3CCC21C` (centres undefined), the cytotoxicity call was “inactive”.

On to `C=C[C@](C)(O)CC/C=C(\C)C(=O)O[C@@H]1[C@@H](O[C@@](C)(C=C)CC/C=C(\C)C(=O)O[C@H]2C[C@@]3(C(=O)O[C@H]4OC[C@@H](O[C@H]5O[C@@H](CO)[C@@H](O)[C@@H](O[C@H]6O[C@@H](CO)[C@@H](O[C@H]7O[C@@H](CO)[C@@H](O)[C@@H](O)[C@@H]7O)[C@@H](O)[C@@H]6O)[C@@H]5O)[C@@H](O)[C@@H]4O)[C@@H](O)C[C@@]4(C)C(=CC[C@H]5[C@@]6(C)CC[C@@H](O[C@H]7O[C@@H](CO)[C@@H](O[C@H]8O[C@@H](CO)[C@@H](O)[C@@H](O[C@H]9OC[C@@H](O)[C@@H](O)[C@@H]9O)[C@@H]8O)[C@@H](O)[C@@H]7O)C(C)(C)[C@@H]6CC[C@@]54C)[C@@H]3CC2(C)C)OC[C@@H](O)[C@H]1O`, for which the cytotoxicity call was “active”.

Consider `C[C@@H]1CN([C@@H](C)CO)C(=O)Cc2cc(NC(=O)Nc3ccc(C(F)(F)F)cc3)ccc2O[C@H]1CN(C)Cc1ccncc1`, for which the cytotoxicity call is “inactive”.

With `COc1cc(/C=C/C(=O)N2CCC=CC2=O)cc(OC)c1OC(=O)CCCCCCCCCCC(=O)Oc1c(OC)cc(/C=C/C(=O)N2CCC=CC2=O)cc1OC`, the cytotoxicity call was “inactive”.

As to `COCC#Cc1cnc2c(c1)C(=O)N([C@@H](C)CO)C[C@@H](C)[C@H](CN(C)C(=O)c1cnccn1)O2`, the cytotoxicity call was “inactive”.

As to `C[C@@H]1CN([C@H](C)CO)S(=O)(=O)c2ccc(C#Cc3ccncc3)cc2O[C@@H]1CN(C)C(=O)C1CCC1`, the cytotoxicity call is “inactive”.

As for `COc1ccc(NC(=O)Nc2ccc3c(c2)C(=O)N([C@H](C)CO)C[C@@H](C)[C@H](CN(C)Cc2ccc(C(F)(F)F)cc2)OCCCC[C@H](C)O3)cc1`, the cytotoxicity call is “inactive”.

Turning to `C[C@H]1Cc2c(N)nn(C)c2NC1=O`, the cytotoxicity call was “inactive”.

Turning to `O=C(N[C@H]1CC[C@@H](CC(=O)N2CCOCC2)O[C@@H]1CO)c1ccc2c(c1)OCO2`, the cytotoxicity call was “inactive”.

On to `C[C@@H]1CN([C@@H](C)CO)C(=O)c2cc(NC(=O)Nc3ccc(C(F)(F)F)cc3)ccc2O[C@@H]1CN(C)Cc1ccc(Cl)c(Cl)c1`, for which the cytotoxicity call is “active”.

Turning to `COc1ccc2c3c(n(c2c1)C)[C@H](CO)N(Cc1ccccc1F)C[C@]13CN(C1)C(=O)C1CCOCC1`, the cytotoxicity call is “inactive”.

Regarding `C[C@@H]1CN([C@H](C)CO)S(=O)(=O)c2ccc(C3=CCCC3)cc2O[C@@H]1CN(C)C(=O)c1cnccn1`, the cytotoxicity call was “inactive”.

On to `C[C@H](CO)N1C[C@H](C)[C@@H](CN(C)S(=O)(=O)c2cccs2)OCCCC[C@H](C)Oc2ccc(NS(=O)(=O)c3ccc(Cl)cc3)cc2C1=O`, for which the cytotoxicity call is “inactive”.

Consider `Cc1cc(C(=O)Nc2cccc3c2O[C@@H](CN(C)C(=O)Nc2ccc4c(c2)OCO4)[C@@H](C)CN([C@H](C)CO)C3=O)n(C)n1`, for which the cytotoxicity call is “inactive”.

For the compound `C[C@H]1CCCCO[C@@H](CN(C)C(=O)Nc2ccc3c(c2)OCO3)[C@@H](C)CN([C@@H](C)CO)C(=O)c2cc(NC(=O)c3ccccc3)ccc2O1`, the cytotoxicity call is “inactive”.

Consider `COc1ccc(S(=O)(=O)N(C)C[C@H]2Oc3ccc(NC(=O)Cc4ccccc4)cc3C(=O)N([C@@H](C)CO)C[C@@H]2C)cc1`, for which the cytotoxicity call is “inactive”.

On to `C[C@@H]1CN([C@H](C)CO)C(=O)c2cc(NC(=O)Nc3ccccc3)ccc2O[C@H]1CN(C)Cc1ccc(C(F)(F)F)cc1`, for which the cytotoxicity call is “inactive”.

Consider `C[C@H](CO)N1C[C@H](C)[C@H](CN(C)C(=O)Nc2ccccc2C(F)(F)F)OCc2cnnn2CCCC1=O`, for which the cytotoxicity call is “inactive”.

With `CC(C)NC(=O)Nc1ccc2c(c1)CC(=O)N([C@@H](C)CO)C[C@@H](C)[C@H](CN(C)C(=O)NC1CCCCC1)O2`, the cytotoxicity call was “inactive”.

Regarding `C[C@@H]1CN([C@H](C)CO)C(=O)Cc2cc(NC(=O)Nc3ccc(C(F)(F)F)cc3)ccc2O[C@@H]1CN(C)C(=O)Nc1ccc(C(F)(F)F)cc1`, the cytotoxicity call is “active”.

As to `C[C@@H]1CCCCO[C@@H](CN(C)Cc2ccc(Cl)c(Cl)c2)[C@@H](C)CN([C@H](C)CO)C(=O)c2cc(NS(=O)(=O)c3ccccc3)ccc2O1`, the cytotoxicity call was “inactive”.

For the compound `Nc1ccc(S(N)(=O)=O)cn1`, the cytotoxicity call was “inactive”.

The record behind these values is the antibiotic and cytotoxicity screens of Wong et al. (2023).
